From PubChem BioAssay
Inconclusive results are not listed. Activity calls are given as the source filed them.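 How the source made its calls, unless noted: active means normalized viability below 100% at a tested concentration; inactive means the rest.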

What was measured:
[1] = growth inhibition of DIPG glioma cells, dose response, cell-based, SU-DIPG-XVII, MIPE5.0, CellTiter-Glo, qHTS (AID 1347060; cut-off not given, nearly all actives have AC50 up to about 26 µM;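 on AC50: cells exposed to compound for 48 hours before viability readout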); conditions: SU-DIPG-XVII viability, CellTiter-Glo ATP luminescence
[2] = growth inhibition of DIPG glioma cells, dose response, cell-based, SU-DIPG-XIII, MIPE4.0, CellTiter-Glo, qHTS (AID 1347061; cut-off not given, nearly all actives have AC50 up to about 37 µM;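 further: cells exposed to compound for 48 hours before readout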); conditions: SU-DIPG-XIII viability, CellTiter-Glo ATP luminescence
[3] = growth inhibition of DIPG glioma cells, dose response, cell-based, JHH-DIPG-1, MIPE4.0, CellTiter-Glo, qHTS (AID 1347062; cut-off not given, nearly all actives have AC50 up to about 27 µM;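 on AC50: cells exposed to compound for two days before readout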); conditions: JHH-DIPG-1 viability, CellTiter-Glo ATP luminescence
[4] = growth inhibition of DIPG glioma cells, dose response, cell-based, SU-DIPG-IV, MIPE4.0, CellTiter-Glo, qHTS (AID 1347063; cut-off not given, nearly all actives have AC50 up to about 30 µM;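 further: compound exposure lasted 48 hours before the viability readout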); conditions: SU-DIPG-IV viability, CellTiter-Glo ATP luminescence
[5] = growth inhibition of DIPG glioma cells, dose response, cell-based, SU-DIPG-XIII, MIPE5.0, CellTiter-Glo, qHTS (AID 1347064; cut-off not given, nearly all actives have AC50 up to about 23 µM;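 on AC50: cells exposed to compound for 48 hours before the viability read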); conditions: SU-DIPG-XIII viability, CellTiter-Glo ATP luminescence
[6] = viability loss in pontine glioma line – cell-based, SU-DIPG-XXV, MIPE5.0, CellTiter-Glo, qHTS, dose response (AID 1347065; cut-off not given, nearly all actives have AC50 up to about 26 µM;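 further: cells exposed to compound for 48 hours before ATP readout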); conditions: CellTiter-Glo ATP luminescence
[7] = SU-DIPG-VI glioma cell viability, MIPE4.0 library, CellTiter-Glo luminescence, qHTS (AID 1347066; cut-off not given, nearly all actives have AC50 up to about 30 µM;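 further: cells exposed to compound for 48 hours before readout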); conditions: CellTiter-Glo ATP luminescence
[8] = JHH-DIPG-1 glioma cell viability, MIPE5.0 library, CellTiter-Glo luminescence, qHTS (AID 1347067; cut-off not given, nearly all actives have AC50 up to about 26 µM;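 further: cells exposed to compound for 48 hours before readout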); conditions: JHH-DIPG-1 glioma viability, CellTiter-Glo ATP luminescence
[9] = SU-DIPG-XXV glioma cell viability, MIPE5.0 library, qHTS (AID 1347068; cut-off not given, nearly all actives have IC50 up to about 30 µM;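 on IC50: cells exposed to compound for 48 hours before viability readout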)
[10] = sensitizers of A549 cells to miR-34 induction, primary screen, imaging, A549 dox-inducible miR-34, nuclei and caspase counts (AID 1347080;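 active means compounds whose cell count with miR-34 switched on is under 0.7 times the count with it off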); conditions: A549 miR-34 inducible, Hoechst nuclei count, 48 h
[11] = modifiers of HSF1 nuclear foci, imaging, Selleck Cancer Library (AID 1347162; in the data active means plate-normalised HSF1 focus index below about 0.46); conditions: human cells, at 10 µM; SSMD: measured here: HSF1 foci SSMD mean; cell count: measured here: cell number; plate-normalised HSF1 focus index: stronger effect = lower value
[12] = survival rescue of mitochondrial mutant cells in low glucose, primary screen, MELAS cybrids, Rieske KO mouse fibroblasts, CellTiter-Glo (AID 1508586;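 active means mean z-score across replicates of 1.96 or higher in either the MELAS or the Rieske mutant cell line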;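 further: z relative to plate mean and SD of compound and empty wells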)
[13] = ovarian cancer cell viability with rucaparib, profiling panel, oncology-focused library, rucaparib conditional (AID 1508598); conditions: patient-derived ovarian cancer cells, CellTiter-Glo viability, 144 h, stronger effect = lower value
[14] = stronger effect = lower value, cell number ratio, induced over uninduced
[15] = measured here: relative caspase fold change +Dox/-Dox
[16] = measured here: total cells with miR-34 induction, stronger effect = lower value
[17] = measured here: total cells without miR-34 induction
[18] = MELAS cybrid survival, CellTiter-Glo 48 h, stronger effect = higher value
[19] = Rieske KO mouse fibroblast survival, CellTiter-Glo 72 h
[20] = at 0.000305 µM, OCI-C5x cells, with rucaparib 10 µM, 100% = cells with rucaparib alone
[21] = at 0.000305 µM, OCI-C5x cells, without rucaparib
[22] = at 0.000305 µM, OCI-P5x cells, with rucaparib 20 µM, 100% = cells with rucaparib alone
[23] = at 0.000305 µM, OCI-P5x cells, without rucaparib
[24] = at 0.00122 µM, OCI-C5x cells, with rucaparib 10 µM, 100% = cells with rucaparib alone
[25] = at 0.00122 µM, OCI-C5x cells, without rucaparib
[26] = at 0.00122 µM, OCI-P5x cells, with rucaparib 20 µM, 100% = cells with rucaparib alone
[27] = at 0.00122 µM, OCI-P5x cells, without rucaparib
[28] = at 0.00488 µM, OCI-C5x cells, with rucaparib 10 µM, 100% = cells with rucaparib alone
[29] = at 0.00488 µM, OCI-C5x cells, without rucaparib
[30] = at 0.00488 µM, OCI-P5x cells, with rucaparib 20 µM, 100% = cells with rucaparib alone
[31] = at 0.00488 µM, OCI-P5x cells, without rucaparib
[32] = at 0.0195 µM, OCI-C5x cells, with rucaparib 10 µM, 100% = cells with rucaparib alone
[33] = at 0.0195 µM, OCI-C5x cells, without rucaparib
[34] = at 0.0195 µM, OCI-P5x cells, with rucaparib 20 µM, 100% = cells with rucaparib alone
[35] = at 0.0195 µM, OCI-P5x cells, without rucaparib
[36] = at 0.0781 µM, OCI-C5x cells, with rucaparib 10 µM, 100% = cells with rucaparib alone
[37] = at 0.0781 µM, OCI-C5x cells, without rucaparib
[38] = at 0.0781 µM, OCI-P5x cells, with rucaparib 20 µM, 100% = cells with rucaparib alone
[39] = at 0.0781 µM, OCI-P5x cells, without rucaparib
[40] = at 0.313 µM, OCI-C5x cells, with rucaparib 10 µM, 100% = cells with rucaparib alone
[41] = at 0.313 µM, OCI-C5x cells, without rucaparib
[42] = at 0.313 µM, OCI-P5x cells, with rucaparib 20 µM, 100% = cells with rucaparib alone
[43] = at 0.313 µM, OCI-P5x cells, without rucaparib
[44] = at 1.25 µM, OCI-C5x cells, with rucaparib 10 µM, 100% = cells with rucaparib alone
[45] = at 1.25 µM, OCI-C5x cells, without rucaparib
[46] = at 1.25 µM, OCI-P5x cells, with rucaparib 20 µM, 100% = cells with rucaparib alone
[47] = at 1.25 µM, OCI-P5x cells, without rucaparib
[48] = at 5 µM, OCI-C5x cells, with rucaparib 10 µM, 100% = cells with rucaparib alone
[49] = at 5 µM, OCI-C5x cells, without rucaparib
[50] = at 5 µM, OCI-P5x cells, with rucaparib 20 µM, 100% = cells with rucaparib alone
[51] = at 5 µM, OCI-P5x cells, without rucaparib

OCCCNc1cc(-c2ccnc(Nc3cccc(Cl)c3)n2)ccn1
active: AC50 [1] 132 nM | AC50 [2] 148 nM | AC50 [3] 148 nM | AC50 [4] 52.6 nM | AC50 [5] 83.3 nM | AC50 [6] 132 nM | AC50 [8] 118 nM | IC50 [9] 148 nM
inactive: outcome [7]

Cc1ccc(C(=O)Nc2ccc(CN3CCN(C)CC3)c(C(F)(F)F)c2)cc1C#Cc1cnc2cccnn12
7680: cell count [11]
-2.78: z-score [12, 19]
597: cell count [10, 17]
814: cell count [10, 16]
inactive: fold change [10, 14] 1.36 | plate-normalised HSF1 focus index [11] 1.09 | z-score [12, 18] 1.37 | viability [13, 21] 114% | viability [13, 22] 108% | viability [13, 23] 114% | viability [13, 25] 122% | viability [13, 26] 103% | viability [13, 27] 111% | viability [13, 28] 104% | viability [13, 29] 130% | viability [13, 31] 107% | viability [13, 33] 127% | viability [13, 34] 102% | viability [13, 37] 117% | viability [13, 39] 111% | viability [13, 41] 118% | viability [13, 45] 116%
1.5: SSMD [11]
active: AC50 [1] 590 nM | AC50 [2] 418 nM | AC50 [3] 6620 nM | AC50 [4] 1180 nM | AC50 [5] 661 nM | AC50 [6] 833 nM | AC50 [7] 8330 nM | AC50 [8] 2350 nM | IC50 [9] 2950 nM | viability [13, 20] 94.7% | viability [13, 24] 98% | viability [13, 30] 97% | viability [13, 32] 95.2% | viability [13, 35] 89.9% | viability [13, 36] 94.7% | viability [13, 38] 88.1% | viability [13, 40] 93.2% | viability [13, 42] 44.4% | viability [13, 43] 77.9% | viability [13, 44] 58.9% | viability [13, 46] 24.3% | viability [13, 47] 28.1% | viability [13, 48] 2.01% | viability [13, 49] 3.5% | viability [13, 50] 8.21% | viability [13, 51] 6.01%
1.05: fold change [10, 15]

CC[C@@H](C)[C@H](NC(=O)[C@H](CC1CCCCC1)NC(=O)c1ccno1)C(=O)N1CCC2(CCc3ccccc32)CC1
inactive: outcome [1] | outcome [2] | outcome [3] | outcome [4] | outcome [5] | outcome [7] | outcome [8] | outcome [9]
active: AC50 [6] 11800 nM

CCNC(=O)c1noc(-c2cc(C(C)C)c(O)cc2O)c1-c1ccc(CN2CCOCC2)cc1
1290: cell count [10, 17]
inactive: outcome [9] | fold change [10, 14] 1.03 | plate-normalised HSF1 focus index [11] 1.08 | viability [13, 20] 136% | viability [13, 21] 129% | viability [13, 23] 112% | viability [13, 24] 131% | viability [13, 25] 137%
active: AC50 [1] 16.6 nM | AC50 [2] 105 nM | AC50 [3] 74.3 nM | AC50 [4] 52.6 nM | AC50 [5] 33.2 nM | AC50 [6] 11.8 nM | AC50 [7] 4690 nM | AC50 [8] 20.9 nM | z-score [12, 18] 2.88 | viability [13, 22] 98% | viability [13, 26] 69.1% | viability [13, 27] 97.9% | viability [13, 28] 29.2% | viability [13, 29] 12.3% | viability [13, 30] 13.9% | viability [13, 31] 5.95% | viability [13, 32] 9.68% | viability [13, 33] 9.96% | viability [13, 34] 6.4% | viability [13, 35] 4.69% | viability [13, 36] 9.48% | viability [13, 37] 9.56% | viability [13, 38] 6.42% | viability [13, 39] 4.47% | viability [13, 40] 8.98% | viability [13, 41] 9.43% | viability [13, 42] 5.55% | viability [13, 43] 3.94% | viability [13, 44] 10.6% | viability [13, 45] 9.54% | viability [13, 46] 4.83% | viability [13, 47] 3.83% | viability [13, 48] 9.11% | viability [13, 49] 9.15% | viability [13, 50] 3.61% | viability [13, 51] 2.59%
7410: cell count [11]
2.25: SSMD [11]
0.0253: z-score [12, 19]
0.796: fold change [10, 15]
1340: cell count [10, 16]
